TRPML1 blocker = inhibitors of human TRPML1 channel; TRPML1-inducible cells, Ca2+ dye fluorescence, FDSS; active compounds read low; inhibition of EC80 agonist-evoked calcium signal; activity change, negative = inhibition, % (no concentration beside the values); 0.02% of 390,000 active; AID 624415; in the data active = activity change below about -50%; inconclusive = between about -30% and that limit;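 also: stimulus is agonist 54-4 at its EC80 concentration; % is scaled to controls: 0 for no effect and ±100 for the full control effect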
Target sequence (Q9GZU1 whole entry, looked up): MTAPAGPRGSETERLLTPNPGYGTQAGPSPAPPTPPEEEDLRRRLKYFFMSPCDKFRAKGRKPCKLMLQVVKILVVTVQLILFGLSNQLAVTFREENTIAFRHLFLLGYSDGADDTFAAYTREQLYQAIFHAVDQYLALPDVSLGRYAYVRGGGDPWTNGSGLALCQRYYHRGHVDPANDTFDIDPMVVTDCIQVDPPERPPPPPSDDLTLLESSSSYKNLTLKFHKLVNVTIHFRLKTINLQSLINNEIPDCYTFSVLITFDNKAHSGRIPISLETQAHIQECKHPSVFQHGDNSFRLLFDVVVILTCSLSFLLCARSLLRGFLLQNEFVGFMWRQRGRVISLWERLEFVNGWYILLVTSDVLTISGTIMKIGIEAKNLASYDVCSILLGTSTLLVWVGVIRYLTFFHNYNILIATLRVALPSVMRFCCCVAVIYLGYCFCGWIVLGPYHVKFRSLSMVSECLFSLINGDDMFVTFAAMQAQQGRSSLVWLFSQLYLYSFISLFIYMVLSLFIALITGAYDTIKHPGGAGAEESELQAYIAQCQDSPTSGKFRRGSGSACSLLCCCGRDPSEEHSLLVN
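TRPML1-DL cells, Tet-induced overnight (~16 h, 37 °C) at 1,500 cells/well, were loaded with Ca8 no-wash dye plus quencher for 45-90 min at room temperature. Compounds were pinned during FDSS kinetic reading; agonist 54-4 at EC80 (4 uM final) then added.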
DRD3 agonist = D3 dopamine receptor (human) agonism; 0.58% of 410,000 active; D3R DiscoveRx beta-arrestin cells, luminescence, 90 min; AID 652048; max activation, %; P35462; in the data active = max activation above about 30%; also: 0% is about no effect
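Cells at 1500/well, incubated overnight, then treated with pinned compounds (dopamine as control) for 90 min at 37 degrees C. DiscoveRx reagent added for 30 - 60 minutes at room temperature; luminescence read.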
TRPML1 agonist = agonists of human TRPML1 channel; Q9GZU1; TRPML1-expressing cells, Ca2+ dye fluorescence, FDSS; activation, % (test concentration not listed); 0.12% of 410,000 active; in the data active = activation above about 50%; inconclusive = mostly about 30% to 49%; also: 0% is about no effect
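Tet-induced TRPML1-DL cells, 1,500 per well, cultured overnight, were loaded with a no-wash Ca2+ dye for 45–90 min. Calcium fluorescence was recorded on the FDSS for 110 s after compound addition, before the EC80 agonist (4 uM 54-4) was added.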
D3 antag = D3 dopamine receptor (human) antagonism. max response, negative = inhibition, %. D3R cells, DiscoveRx beta-arrestin luminescence, antagonist mode; active compounds read low. 2.5% of 360,000 active. AID 652054; in the data active = max response below about -50%; inconclusive = no clear call, values can overlap the other calls; also: % is scaled to controls: 0 for no effect and ±100 for the full control effect
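Cells plated overnight at 1500 cells/well, then exposed to library compounds with dopamine controls for 90 minutes at 37 degrees C. DiscoveRx reagent added for 30–60 minutes at room temperature; luminescence read, quantitative HTS format.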
An asterisk follows results filed as active; ? = inconclusive; . = not tested or not shown; ! = a repeat was not active. Compounds with a hit are over-represented: about 2.9% of the library has one in this group of screens.

SMILES | TRPML1 blocker | DRD3 agonist | TRPML1 agonist | D3 antag
Cc1c(O)ccc2c1OC(C)(C)CC2 | . | . | -0.8 | .
Cc1ccc(NC(=O)c2c(C)oc3ccc(O)c(CN4CCCCCC4)c23)cc1 | 10.2 | -3.3 | -1.1 | .
O=C(CC(NS(=O)(=O)c1ccc(Cl)cc1)c1ccco1)N1CCc2ccccc21 (configuration not stated) | -4.1 | -3.3 | 1.1 | -69.0*
C=CCN(C)CC/C=C1\c2ccccc2CSc2ccccc21 | -1.6 | -5.8 | 0.0 | -73.4*
COc1ccccc1N1CCN(CC(=O)Nc2ccc(CN3CCCCC3)cc2)CC1 | -3.9 | -27.0 | 1.0 | -65.5*
O=C(NCCN1CCN(Cc2ccccc2)CC1)Nc1cc(Cl)cc(Cl)c1 | -7.2 | -18.1 | 0.6 | -9.6
COc1cccc(C(=O)Nc2cccc(C(=O)OCc3cc(=O)n4nc(C5CC5)sc4n3)c2)c1 | -4.3 | 4.7 | -0.2 | .
CCc1cccc(C)c1NC(=O)c1ccc(CN2CCc3ccccc3C2)cc1 | 7.9 | -21.3 | 0.3 | -72.3*
Cn1c(-c2ccc(F)c(F)c2)cc2onc(-c3ccccc3)c2c1=O | -8.4 | 35.3* | -0.4 | 19.9
Cc1ccc(S(=O)(=O)NCc2cn3c(C)csc3n2)cc1 | -0.9 | 3.2 | -1.3 | 18.3
O=C1C2Sc3[nH]c(=O)sc3C(c3ccccc3)C2C(=O)N1c1ccccc1 (configuration not stated) | -6.3 | 1.3 | 1.5 | -66.3*
Cc1ccc(C(NC(=O)NCCCN2CCOCC2)=C(Cl)Cl)cc1F | 0.3 | 0.3 | -0.6 | -75.3*
O=C(Oc1ccc(Cl)cc1)c1ccc(COC(=O)c2cnccn2)cc1 | -13.5 | 0.6 | -0.4 | 6.6
CCc1ccc(NC(=O)c2cc3nc(-c4ccc(C)cc4)cc(C(F)(F)F)n3n2)cc1 | 13.4 | 5.8 | -0.3 | .
CNC(=S)N/N=C1\C(=O)c2cccc3cccc1c23 | -11.1 | -6.7 | -0.9 | -54.5*
COc1ccccc1N=Cc1nc(-c2ccccc2)oc1OC(C)=O | -0.1 | 1.2 | 3.2 | -55.6*
CC1CCN(C(=O)Nc2ccc3nc(-c4ccco4)c(-c4ccco4)nc3c2)CC1 | . | . | 0.1 | .
CC(C)CCC[C@@H](C)[C@H]1CC(=O)C2=C3CC[C@H]4C[C@@H](O)CC[C@]4(C)[C@H]3CC[C@@]21C | . | -0.9 | . | .
O=C(NCc1ccc2c(c1)OCO2)c1cc(-c2ccccc2Cl)on1 | 6.2 | -0.1 | 0.7 | -58.8*
CC(C)n1c(NCc2nc3ccccc3n2C)nc2ccccc21 | 7.4 | -11.2 | 2.2 | -93.3*
COc1ccc(CC(CC(=O)O)C(=O)NCc2ccccc2)cc1 (configuration not stated) | 40.5 | -8.7 | 0.4 | -68.8*
CCCCNc1c(-c2ccc(OC)c(SC(C)CC)c2)nc2ccc(Cl)cn12 (configuration not stated) | 10.7 | 3.0 | 0.2 | 48.2
CN(C)c1ccc(/C=C/c2ccnc3ccccc23)cc1O | . | . | 23.9 | .
COc1cc(OC)c2ccc(=O)oc2c1C(CCN1CCCC(C)C1)c1ccc(N(C)C)cc1 (configuration not stated) | 5.5 | -61.9 | 0.4 | -59.5*
COc1ccc(-c2coc3c(C(=O)NCC4CC4)cccc23)c(C)c1 | 26.8 | 56.0* | 2.2 | 276.1
SMILES | TRPML1 blocker | DRD3 agonist | TRPML1 agonist | D3 antag
c1ccc(-c2n[nH]c(-c3ccccc3)c2-c2nc3ccccc3[nH]2)cc1 | 20.9 | -5.1 | -0.4 | -56.4*
c1ccc(COc2ccc(CN3CCN(c4ccccn4)CC3)cc2)cc1 | -3.5 | 50.9* | -0.1 | -15.7
Cc1cccc(N2CCN(C(=O)CN3C(=O)COc4ccc(S(=O)(=O)N5CCCCCC5)cc43)CC2)c1C | 48.5 | -0.7 | 0.3 | .
O=C(CC(NC(=O)c1ccccc1)c1ccccc1)OCc1nc(-c2cccc(Cl)c2)no1 (configuration not stated) | . | . | -0.2 | .
Cc1ccc(-n2nc(C(=O)N(C)Cc3ccccc3)c3c4ccccc4n(C)c3c2=O)cc1 | -2.2 | 6.7 | -0.4 | .
Cc1ccc2ccc(C3C(=O)c4ccccc4C3=O)nc2c1 | 22.4 | -13.9 | 0.8 | -63.5*
CC(CCN1CCC(CN2C(=S)NCC2Cc2ccccc2)CC1)c1ccccc1 (configuration not stated) | -6.9 | -41.0 | -0.5 | -62.8*
CCOc1cccc2sc(N(Cc3cccnc3)C(=O)C3CCCCC3)nc12 | 10.7 | -5.0 | 1.2 | .
COCc1nnc(NS(=O)(=O)c2ccc([N+](=O)[O-])cc2)s1 | -9.3 | -2.7 | 0.4 | -58.4*
OCC1(CO)COC(C(Cl)(Cl)Cl)OC1 | . | -19.3 | . | .
Cc1[nH]nc(C(=O)NN=Cc2ccccc2Cl)c1N=NN(C)C | -16.2 | -10.8 | -0.2 | -80.7*
COc1c(C)cc(S(=O)(=O)NCc2ccco2)c(C)c1C | 14.0 | 30.6* | -1.9 | 3.5
COc1ccc(C(=O)NNC(=S)NC(=O)c2cccc([N+](=O)[O-])c2)cc1 | 23.1 | -1.3 | 3.9 | 27.2
COc1ccc(OC)c(NC(=O)c2c(N3CCCC3=O)c3cc(OC)ccc3n2C)c1 | -15.7 | 4.1 | 1.0 | .
COc1ccc(-c2cnc(N)n2CC2CCCO2)cc1 (configuration not stated) | 0.5 | -13.1 | -0.9 | ?
COC(=O)COc1ccc2c(=O)c(-c3ccccc3OC)coc2c1 | 15.0 | 0.6 | 0.2 | -13.5
Cc1cccc(N2CCN(C(=O)C3CCN(c4ncnc5c4nc4n5CCCCC4)CC3)CC2C)c1 (configuration not stated) | 10.3 | 35.3*! | 1.4 | 116.1
Cc1ccc(NC(=O)CCSc2nc(-c3ccc4c(c3)OCO4)cc(C(F)(F)F)n2)cc1 | -8.9 | -11.2 | 2.1 | .
C[N+]1(CC(=O)c2ccc(Cl)cc2)CCOCC1 | . | . | -0.3 | .
Cc1cc2c(cc1C)NC(c1c(C)n(C)n(-c3ccccc3)c1=O)C1=C(CC(C)(C)CC1=O)N2 (configuration not stated) | 9.7 | -1.6 | ? | -92.9*
Nc1nonc1-n1nnc(C(=O)N/N=C/c2ccccc2Cl)c1CSc1ccccc1 | -19.8 | 3.4 | 0.3 | -15.4
O=C(NCc1cccnc1)/C(=C/c1ccc(-c2ccc(Cl)cc2)o1)S(=O)(=O)c1ccccc1 | 51.9 | -45.6 | 0.5 | ?
OCCNCc1ccc(-c2ccccc2)cc1 | 12.1 | -3.6 | 0.2 | -22.1
